Bioassay records as filed in PubChem.
Abeta yeast res – compounds reversing amyloid beta toxicity in yeast; yeast expressing A-beta42, growth rescue, OD600, 48 h; response scale: 0% DMSO, 100% iron-clioquinol control; actives 0.063% (n = 410,000); Potency, µM (titrated, usually from 46.1 µM), actives largely listed as activators; also: nearly all actives have a fitted effect of over 55% in size
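Yeast growth medium received pinned compounds, then yeast cells expressing toxic A-beta were added; plates incubated at 30 C for 48 hr. Growth read as absorbance at 600 nm, normalized to DMSO and equimolar FeCl3 plus clioquinol controls.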
ClpP mod – qHTS Assay for Activators of ClpP; ATP-dependent Clp protease proteolytic subunit (Bacillus subtilis (strain 168)), P80244; purified B. subtilis ClpP, FRET peptide cleavage, 20 min; Potency, µM (series often up to 57.5 µM), for inactives: at the top dose activity change, negative = active; actives 1.9% (n = 340,000); AID 651965, 2013; active = well fitted falling curve with a large enough effect; inconclusive = small, poorly fitted or top-dose-only effect; inactive = no such curve, though single readings can be large or run the other way; also: the source files actives as falling curves though it sought activators and does not explain the sign; nearly all actives have a fitted effect of over 65% in size
Target sequence (P80244 whole entry, looked up): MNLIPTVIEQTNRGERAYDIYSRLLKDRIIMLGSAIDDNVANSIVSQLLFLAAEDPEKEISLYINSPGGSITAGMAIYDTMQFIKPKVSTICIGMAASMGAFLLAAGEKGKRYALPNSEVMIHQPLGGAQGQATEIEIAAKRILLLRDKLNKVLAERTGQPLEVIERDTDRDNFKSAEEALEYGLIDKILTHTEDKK
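Buffer: 100 mM Tris/HCl pH8, 100 mM KCl, 0.05% low protease BSA, 2.5% glycerol, 0.01% Tween-20. ClpP 10 microg/mL final; 20 min RT; delta FRET normalized to ADEP and DMSO controls.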
aSyn yeast inh – rescues yeast growth from alpha-synuclein toxicity. Yeast expressing alpha-synuclein, growth rescue, BacTiter-Glo, 24 h. Potency, µM (highest dose often 46.1 µM), for inactives: at the highest dose growth rescue (activation), usual class: activators. actives 0.14% (n = 370,000). AID 652106; also: % of control where 0% means no effect; nearly all actives have a fitted effect of over 65% in size
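Readout is rescue of growth in alpha-synuclein-expressing yeast, so inhibitors of toxicity appear as activators. Growth after 24 hr at 30 deg C in galactose medium is quantified by luminescence.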
Mm-Cpn inhibitor – inhibitors of Methanococcus maripaludis chaperonin TRiC (MmCpn) | purified Mm-Cpn ATPase, ADP Transcreener TR-FRET | Potency, µM (series often up to 76.9 µM), without a hit: at the highest dose activity, negative = inhibition, hits mostly inhibitors | actives 0.031% (n = 330,000) | AID 504842; also: % is scaled to controls: 0 for no effect and ±100 for the full control effect; nearly all actives have a fitted effect of over 80% in size
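Reaction buffer contained 30 mM Tris pH 7.4, 100 mM KCl, 5 mM MgCl2 and 1 mM DTT. Mm-CPN (25 nM final) hydrolysed 10 uM ATP over 30 min at 37°C; ADP was read by HTRF.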
TDP-43 yeast inh – rescues yeast growth from TDP-43 toxicity; AID 652104; actives 1.8% (n = 410,000); Potency, µM (series often up to 46.1 µM), inactives show top-dose growth rescue (activation), most hits filed as activators; TDP-43 expressing yeast growth rescue, BacTiter-Glo, 24 h; also: % of control where 0% means no effect; nearly all actives have a fitted effect of over 50% in size
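Yeast expressing TDP-43 (pregrown in raffinose, seeded at OD600=0.02 in galactose medium) exposed to compounds 24 hr at 30 deg C. Growth read by BacTiter-Glo luminescence; rescue of toxicity appears as increased signal.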
FUS suppressor – rescues growth of FUS-expressing yeast. actives 0.24% (n = 390,000). Potency, µM (titrated, usually from 76.6 µM), usual class: activators. S. cerevisiae FUS-expressing, growth rescue, OD600, 24 h;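 also: plate controls were DMSO vehicle for no effect and reference control for full effect; nearly all actives have a fitted effect of over 55% in size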
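Compound concentration series was pinned onto galactose-induced FUS-expressing yeast seeded at OD 0.005. Plates sat 24hr at 30C; absorbance at 600 nm gave growth. DMSO served as background control.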
Numbers without * were called inactive; ! = not active in a repeat; [ ] = another dose, or the depositor's remark. Sampled rows, rich in hits. Any-hit rate of the full collection: about 3.6%. Unless noted, calls follow the shape of the dose curve; as a rule, active = well fitted curve in the direction sought with a large enough effect; inconclusive = small, poorly fitted or top-dose-only effect, or another doubt; inactive = no such curve, though single readings can be large; an effect the other way counts as inactive or inconclusive. Potency is read from the fitted curve at half-maximal effect.

For Cc1cc(C)c(C#N)c(=N)o1 the results were Abeta yeast res inactive, ClpP mod 2.82µM*, aSyn yeast inh -42.0%, Mm-Cpn inhibitor 0.4% and TDP-43 yeast inh -11.3%.
`COc1ccc2sc(-c3ccccc3OC)c(-c3ccc(O)cc3)c2c1` gave Abeta yeast res inactive, ClpP mod -21.9%, aSyn yeast inh -62.5%, Mm-Cpn inhibitor -27.6%, TDP-43 yeast inh -91.1% and FUS suppressor inconclusive.
Screening Clc1ccc2nc[nH]c2c1 returned ClpP mod -0.2%.
For Cc1ccnc2c(O)cccc12 the results were ClpP mod 1.2%.
For Cc1cc(O)c2c(C)c(CC(=O)N3CCCCC3)c(=O)oc2c1 the results were Abeta yeast res inactive, ClpP mod 1.3%, TDP-43 yeast inh 23.4% and FUS suppressor inactive.
COc1ccc2cc(CN(Cc3ccco3)Cc3nnnn3C3CCCCC3)c(=O)[nH]c2c1 was read as Abeta yeast res inactive, ClpP mod -6.8%, aSyn yeast inh 12.3%, Mm-Cpn inhibitor -3.0%, TDP-43 yeast inh -5.1% and FUS suppressor inconclusive.
`CCCS(=O)(=O)N1CCC(N2CCN(Cc3ccc(F)cc3)C(=O)C2=O)CC1` gave Abeta yeast res inactive, ClpP mod 1.5%, TDP-43 yeast inh 10.1% and FUS suppressor inactive.
For CN(C(=O)CSc1ncnc2ccccc12)C1CCCCC1 the results were Abeta yeast res inactive, ClpP mod -3.5%, aSyn yeast inh 4.4%, Mm-Cpn inhibitor -0.4%, TDP-43 yeast inh 12.6µM* and FUS suppressor inactive.
CCOc1ccc(CNC(=O)c2ccc(Sc3ccc(Cl)cc3)c(NC(C)=O)c2)cc1 was read as Abeta yeast res inactive, ClpP mod -27.7%, aSyn yeast inh -0.6%, Mm-Cpn inhibitor -17.5%, TDP-43 yeast inh 15.8µM*! and FUS suppressor inconclusive.
Screening CCn1c(SCc2ccccc2Cl)nc(=O)c2c(C(=O)OC)cc(C3CC3)nc21 returned Abeta yeast res inactive, ClpP mod -26.2%, TDP-43 yeast inh inconclusive and FUS suppressor inconclusive.
For CC(=O)OC[C@@H]1CN(Cc2cccc(C(F)(F)F)c2)C[C@H](n2cnc3c(N4CCOCC4)ncnc32)O1 the results were Abeta yeast res inactive, ClpP mod 0.9%, aSyn yeast inh 9.5%, TDP-43 yeast inh 0.0% and FUS suppressor inconclusive.
CCOC(=O)C1=C(C)NC2=C(C(=O)CC(C)(C)C2)C1c1cccc(C)n1 (stereo not drawn) was read as Abeta yeast res inactive, ClpP mod 31.6µM*, aSyn yeast inh -5.8%, Mm-Cpn inhibitor 1.4%, TDP-43 yeast inh -5.3% and FUS suppressor inactive.
For Cc1ccc(-c2c3c(nc4sc(C(N)=O)c(N)c24)CCCC3)o1 the results were Abeta yeast res inactive, ClpP mod -3.1%, aSyn yeast inh 20.2%, Mm-Cpn inhibitor -19.9% and TDP-43 yeast inh 2.2%.
`CCOC(=O)c1c(-c2ccccc2)csc1NC(=O)/C(C#N)=C/c1ccc(O)c(OC)c1` gave Abeta yeast res inactive, ClpP mod 28.2µM*, aSyn yeast inh 4.8%, Mm-Cpn inhibitor -1.5%, TDP-43 yeast inh 16.9% and FUS suppressor inactive.
For O=C(Cn1c(=O)nc(-c2ccccc2)c2ccccc21)NCc1ccc(Cl)cc1 the results were Abeta yeast res inactive, ClpP mod -4.5%, TDP-43 yeast inh 20.7% and FUS suppressor inactive.
For CN(C(=O)c1cnc(N2CCN(c3ncccn3)CC2)c2ccccc12)c1ccc(Cl)cc1 the results were Abeta yeast res inconclusive, ClpP mod 0.1%, aSyn yeast inh 11.0%, Mm-Cpn inhibitor 0.5%, TDP-43 yeast inh 10µM* and FUS suppressor inactive.
Oc1ccc(Br)cc1-c1cc(-c2ccccc2Cl)[nH]n1 was read as Abeta yeast res inactive, ClpP mod -2.6%, aSyn yeast inh 8.0%, Mm-Cpn inhibitor -3.3%, TDP-43 yeast inh 1.5% and FUS suppressor inactive.
O=C(O)c1ccc(-n2nc(C(F)(F)F)c3c2CCCC3)cc1 was read as Abeta yeast res inactive, ClpP mod 0.1%, aSyn yeast inh 9.6%, Mm-Cpn inhibitor 4.4%, TDP-43 yeast inh 15.8µM* and FUS suppressor inactive.
For COC(=O)Nc1nnc(/C=C/c2ccc(OC)cc2)s1 the results were Abeta yeast res inactive, ClpP mod 22.4µM*, aSyn yeast inh -9.6%, Mm-Cpn inhibitor -5.1%, TDP-43 yeast inh 2.1% and FUS suppressor inactive.
Screening COc1ccccc1Nc1nc2ccc(C)cc2cc1C#N returned Abeta yeast res inactive, ClpP mod 25.1µM*, aSyn yeast inh -2.7%, Mm-Cpn inhibitor 0.5% and TDP-43 yeast inh -29.4%.
`COc1ccccc1NS(=O)(=O)c1ccc(Br)s1` gave Abeta yeast res inactive, ClpP mod -2.3%, aSyn yeast inh 22.0%, Mm-Cpn inhibitor 0.0%, TDP-43 yeast inh 11.2µM* and FUS suppressor inactive.
Screening Cc1cc(N(CCO)Cc2ccccc2)n2nc(-c3ccc(C(C)(C)C)cc3)nc2n1 returned Abeta yeast res inactive, ClpP mod 1.7%, TDP-43 yeast inh inconclusive and FUS suppressor inactive.
Screening OCc1nc2ccccc2[nH]1 returned ClpP mod -2.1% and aSyn yeast inh 5.1%.
Screening Cc1cc(C)c2c(=O)cc(C(=O)Nc3c(C)n(C)n(-c4ccccc4)c3=O)oc2c1 returned Abeta yeast res inactive, ClpP mod 0.0%, TDP-43 yeast inh 9.9% and FUS suppressor inactive.
Screening Cc1oc(-c2ccccc2F)nc1CS(=O)(=O)CC(=O)N1CCN(c2ccc(Cl)cc2)CC1 returned Abeta yeast res inactive, ClpP mod -11.6%, TDP-43 yeast inh 7.5% and FUS suppressor inconclusive.
For CCOC(=O)c1snc2c(=O)[nH]cnc12 the results were Abeta yeast res inactive, ClpP mod 28.2µM*, aSyn yeast inh -2.6%, Mm-Cpn inhibitor -6.1%, TDP-43 yeast inh 16.2% and FUS suppressor inactive.
`CCc1cccc(NC(=O)c2cccc3c2C(=O)N(CC2CCCO2)C3)c1` (stereo not drawn) gave Abeta yeast res inactive, ClpP mod -0.4%, aSyn yeast inh -15.4%, Mm-Cpn inhibitor 0.6%, TDP-43 yeast inh 17.8µM* and FUS suppressor inactive.
